# Results filed as inconclusive are left out. Where a call stands in place of a potency, no number is given. The source made the active and inactive calls. Calls come from the whole dose curve; as a rule, active = well fitted cell-killing curve with a large enough effect; inconclusive = small, poorly fitted or top-dose-only effect; inactive = flat fitted curve, though single readings scatter.
# Assay: Cell Viability - LYMP2-015 (AID 971); note: nearly all actives have a fitted effect of over 55% in size
# Details: LYMP2-015 lymphoblastoid cell viability; series mostly up to 92.2 µM
# Outline: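 qHTS cytotoxicity: 2500 cells/well, 5 hr 37 C, compound 24 hr 37 C, CellTiter-Glo 30 min RT, luminescence. Loss of ATP = toxicity; AC50 via standard Hill fit.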
# Potency is the fitted concentration of half-maximal effect.
row,SMILES,Potency
1,CCOCCOC(C)=O,inactive
2,COc1ccc(C(c2ccc(OC)cc2)C(Cl)(Cl)Cl)cc1,inactive
3,O=C(O)C(Cl)Cl,inactive
4,O=C(O)COc1ccccc1,inactive
5,O=[N+]([O-])c1c2ccccc2cc2ccccc12,inactive
6,CC(C)(O)C(=O)Nc1ccc([N+](=O)[O-])c(C(F)(F)F)c1,inactive
7,CN(C)NC(=O)CCC(=O)O,inactive
8,CCCCCCCCc1ccc(O)cc1,inactive
9,O=[N+]([O-])c1cc([N+](=O)[O-])c2ccccc2c1,inactive
10,CN(C)[C@@H]1C(=O)C(C(N)=O)=C(O)[C@@]2(O)C(=O)C3=C(O)c4c(O)cccc4[C@@](C)(O)[C@H]3[C@H](O)[C@@H]12,inactive
11,CC(=O)[O][Hg][c]1ccccc1,631 nM (active)
12,O=S(=O)(c1ccc(Cl)cc1)c1ccc(Cl)cc1,inactive
13,CCCCOC(=O)c1ccccc1C(=O)OCc1ccccc1,inactive
14,O=[N+]([O-])c1c(Cl)c(Cl)cc(Cl)c1Cl,inactive
15,COC(C)(C)CCCC(C)C/C=C/C(C)=C/C(=O)OC(C)C (stereo not given),inactive
16,Nc1ccc(Sc2ccc(N)cc2)cc1,inactive
17,C=CC(=O)NCNC(=O)C=C,inactive
18,Cc1cc(O)ccc1Cl,inactive
19,C1CCC(NC2CCCCC2)CC1,inactive
20,CCCCC(CC)COC(=O)c1ccccc1C(=O)OCC(CC)CCCC (stereo not given),inactive
21,Nc1ccc([N+](=O)[O-])cc1,inactive
22,c1cc2ccc3cccc4ccc(c1)c2c34,inactive
23,OCCCBr,inactive
24,Nc1ccc(Cl)cc1,inactive
25,CCOP(=O)(NC(C)C)Oc1ccc(SC)c(C)c1 (stereo not given),inactive

# — PubChem BioAssay (NCATS)
